# Vaccinia Venus: qHTS for Stage-Specific Inhibitors of Vaccinia Orthopoxvirus: Venus Reporter Primary qHTS | Vaccinia virus Venus reporter expression, fluorescence | Potency, µM (top dose mostly 36.5 µM), for inactives: at the highest dose activity change, negative = inhibition, actives largely listed as inhibitors | 330,000 tested, 0.46% active; calls by dose curve; tested in A549 cells; also: nearly all actives have a fitted effect of over 30% in size
# Marburg entry inh: qHTS for inhibitors of binding or entry into cells for Marburg Virus | Marburg virus pseudotyped entry inhibition, cell reporter | Potency, µM (titrated, usually from 37.8 µM), inactives show at the highest dose activity change, negative = inhibition, usual class: inhibitors | 300,000 tested, 1.8% active | AID 540276, 2011; calls by dose curve; tested in HEK293 cells
# FMDV inh: High Throughput Screening for Foot and Mouth Disease Virus Antivirals; FMDV antiviral cell-based qHTS; Potency, µM (highest dose often 57.9 µM), inactives show at the highest dose activity change, negative = inhibition, actives largely listed as inhibitors; 410,000 tested, 1.2% active; AID 1159524, 2015; calls by dose curve; tested in HEK293T cells; also: read-out not given here; nearly all actives have a fitted effect of over 45% in size
# Lassa entry inh: qHTS for Inhibitors of binding or entry into cells for Lassa Virus; 300,000 tested, 1.2% active; Lassa virus pseudotype entry inhibition, cell reporter; Potency, µM (doses to about 37.9 µM), for inactives: at the top dose activity change, negative = inhibition, hits mostly inhibitors; AID 540256, 2011; calls by dose curve; tested in HEK293 cells; also: nearly all actives have a fitted effect of over 50% in size
# Vaccinia mCherry: qHTS for Stage-Specific Inhibitors of Vaccinia Orthopoxvirus: mCherry Reporter Primary qHTS | AID 720579, 2013 | Vaccinia virus mCherry reporter infection, fluorescence | 310,000 tested, 0.63% active | Potency, µM (top dose mostly 36.5 µM), inactives show top-dose activity change, negative = inhibition, usual class: inhibitors; calls by dose curve; tested in A549 cells; also: nearly all actives have a fitted effect of over 35% in size
# An asterisk follows results filed as active; i = inactive; ? = inconclusive; / = no result shown; [ ] = remark or other dose. Most compounds without a hit are left out; they make up all but 3.2% or so of the library. % is scaled to controls: 0 for no effect and ±100 for the full control effect; potency is read from the fitted curve at half-maximal effect.
SMILES,Vaccinia Venus,Marburg entry inh,FMDV inh,Lassa entry inh,Vaccinia mCherry
Cc1c(C(=O)OCCOc2ccccc2)[nH]c2c1C(=O)CCC2,-25%,?,-63%,7.9µM*,-15%
CCC(=O)N1CCN(c2ccc(NC(=O)COc3ccccc3Cl)cc2)CC1,/,?,32µM*,?,/
O=C(O)c1ccccc1N/N=C\c1ccnc2ccccc12,-13%,4µM*,10µM*,?,/
O=C(CCCc1ccccc1)Nc1ccc2c(c1)OCCO2,-2%,?,-11%,8.9µM*,-8%
CC(=O)Oc1c(I)cc(I)cc1C(=O)Nc1ccc(Cl)cc1,?,?,?,13µM*,10µM*
COc1ccc(NS(=O)(=O)c2cc(NC(=O)Cc3cccs3)ccc2C)cc1,2%,?,5%,1.8µM*,-4%
CC(C)C[C@@H]1NC(=O)[C@H](C(C)C)NC(=O)c2cc([N+](=O)[O-])cc(I)c2NCC[C@@H](C(N)=O)NC1=O,-4%,-7%,-27%,2%,0%
Cc1ccccc1NC(=O)c1ccccc1OCC(=O)Nc1ccc(Br)cc1,-24%,/,/,/,-12%
Cc1ccc(C(=O)N2CCN(c3ccc(NC(=O)COc4ccccc4C)cc3)CC2)cc1,?,?,14µM*,?,?
Cc1ccc(-c2nnc3sc(-c4ccncc4)nn23)cc1,-8%,5.8µM*,2%,15%,-11%
c1ccc2c(c1)cnc1ccccc12,-15%,22%,23%,4%,i
CN1CCc2c(n(C[C@H](O)CN3C(=O)c4ccccc4S3(=O)=O)c3ccccc23)C1=O,/,-20%,/,/,/
O=C(c1cccc(S(=O)(=O)N2CCOCC2)c1)N1CCN(C/C=C/c2ccccc2)CC1,-8%,24%,-21%,6%,i
O=C(Nc1ccc(Cl)c(Cl)c1)Nc1nnc(CSc2ccccc2)s1,-24%,10µM*,?,3.5µM*,-19%
O=C(CSc1nc2ccccc2[nH]1)Nc1nc(-c2cccc(Br)c2)cs1,5%,11%,-18%,13%,-15%
C=CC[C@H](CC(=O)N(CCO)Cc1ccccc1)C(=O)N[C@H](COC(=O)[C@@H](CC=C)CC(=O)OC(C)(C)C)Cc1c[nH]c2ccccc12,11µM*,/,-34%,/,?
Cc1ccc(C(C2=C(O)CC(C)(C)CC2=O)C2C(=O)CC(C)(C)CC2=O)s1 (configuration not stated),/,2%,?,?,/
CCC(C)NCCOCCOc1ccc(Cl)c2ccccc12 (configuration not stated),28µM*,?,0%,?,?
Cc1ccc(NC(=O)Cn2nnc(-c3ccccc3NC(=O)c3cccs3)n2)cc1,?,?,-12%,0.58µM*,-19%
Cc1ccc(C)c(N2CCN(c3ncnc4c3nc3n4CCCC3)CC2)c1,-5%,/,?,16%[46.1 µM],-13%
OCC1OC(n2ccc3c(NO)ncnc32)C(O)C1O (configuration not stated),1.1µM*,0.32µM*,?,?,?
N=c1n(CC(=O)c2ccc([N+](=O)[O-])cc2)c2ccccc2n1Cc1ccccc1Cl,-16%,?,28µM*,-11%,-15%
CCOC(=O)N/N=C1/C[C@@H](O)[C@@H](O)[C@@H]2[C@@H]3C(=O)N(C[C@@H]4CCCO4)C(=O)[C@H]3CC[C@@H]12,/,6%[14.2 µM],/,/,/
CC(=O)Nc1ccc(S(=O)(=O)NC(CC(=O)NCCCN2CCOCC2)C(C)C)cc1 (configuration not stated),-19%,5%[46.1 µM],-12%,-4%,/
CCC(=O)Nc1nc(-c2ccccc2)ns1,/,9%,6%,-6%,/
SMILES,Vaccinia Venus,Marburg entry inh,FMDV inh,Lassa entry inh,Vaccinia mCherry
C=CCNC(=O)c1onc(CSc2cc(C)cc(C)c2)c1C(=O)NCC=C,/,/,-26%,/,3.2µM*
C/C=C/c1ccc(O)c(OC)c1,-2%,/,-3%,/,i
O=c1cc(C(Cl)(Cl)Cl)oc2c1ccc1ccccc12,-29%,2.1µM*,14µM*,?,?
COC(=O)c1ccc(OCC2c3cc(OC)c(OC)cc3CCN2C(=O)c2ccco2)cc1 (configuration not stated),/,?,?,4.1µM*,/
Cc1ccc(OCC(=O)NC(=S)Nc2ccccn2)c(Br)c1,-10%,?,16µM*,?,i
CN1CCN(S(=O)(=O)c2ccc(Sc3nnnn3-c3ccccc3)c([N+](=O)[O-])c2)CC1,-5%,?,20µM*,15%,-13%
CCNC(=O)NC(=O)COC(=O)c1ccccc1SCC(=O)NC(=O)NCC,-12%,14µM*,-73%,?,-15%
COc1ccc(NC(C)C(=O)N/N=C/c2ccc([N+](=O)[O-])s2)cc1 (configuration not stated),13µM*,-9%[46.1 µM],-24%,-11%,8.9µM*
CC(C)Nc1nc(Cl)nc(N(C#N)CN2C(=O)c3ccccc3C2=O)n1,?,2.5µM*,?,?,?
CCN(CC)c1ccc(/C=N/NC(=O)CCC(=O)NCc2ccccc2)c(O)c1,?,?,14%,?,10µM*
Cc1cccc(C)c1NC(=O)[C@H]1CCCCN1C,/,10%,/,/,/
Cc1cncn1CCc1nc2c3ccccc3nc(SCC(=O)Nc3ccc(F)cc3)n2n1,10%,/,-11%,7%[46.1 µM],-2%
Cn1c(=N)n(CC(=O)c2ccccc2)c2ccccc21,-1%,2µM*,0%,7.1µM*,?
CC(=O)N(Cc1ccc(F)cc1)C1=C(NCCc2ccccc2)C(=O)c2ccccc2C1=O,3.2µM*,?,25µM*,7.1µM*,2.8µM*
CNC(=O)Nc1ccc(C(=O)N/N=C\C23CC[C@@H](O)CC2(O)CC[C@@H]2[C@@H]3CCC3(C)C(C4=CC(=O)OC4)CCC23O)cc1 (some centres not stated),?,/,-15%,/,13µM*
COc1cccc(CN(C)C(=O)c2cccc(S(=O)(=O)N3CCN(c4ccccc4)CC3)c2)c1OC,/,0%,18µM*,/,/
CN(C(=O)c1cccc(NC(=O)Cc2ccc(NC(=O)C3CCCN(C(=O)CCc4ccccc4)C3)cc2)c1)C1CCC1 (configuration not stated),?,/,18µM*,/,?
COC(=O)[C@@H]1C[C@@H](NC(=O)c2ccc(C(F)(F)F)cc2)CN1Cc1cccc(O)c1,1%,/,10%,/,-2%
O=C(Cc1ccc(Cl)c(Cl)c1)N1CCCCC1CN1CCCC1 (configuration not stated),-9%,8.9µM*,-26%,?,-24%
O=C(COC(=O)c1cc([N+](=O)[O-])ccc1N1CCOCC1)Nc1cccc(F)c1,/,/,40µM*,/,/
O=C(c1ccccc1)N1CCN(CC(O)COc2cccc3ccccc23)CC1 (configuration not stated),/,/,-3%,/,/
CCOC(=O)C1(CCCc2ccccc2)CCN(C(=O)c2ocnc2C)CC1,-7%,-3%[46.1 µM],-18%,2.8µM*,-12%
CC(C)c1ccc(OCc2ccc(C(=O)O)o2)cc1,6%,3.7µM*,10µM*,3.5µM*,-14%

# High-throughput results deposited in PubChem BioAssay by National Center for Advancing Translational Sciences (NCATS).
